Calls of active or inactive are those of the source. Unless noted, no rule for the calls is given here.

The test system of assay [1] is Wnt5a (protein binding on small-molecule microarray). Put plainly: Wnt5a binders on small-molecule microarray, primary screen, biophysical, 635/667 nm fluorescence (AID 1142).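 Also: fluorescence read at 667 nm with signal to noise per printed feature.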 The conditions noted are these: 635 nm fluorescence, higher = more signal.
Assay [2] in a line: cell viability in Huh7 cells, primary screen, cytotoxicity control for HCV replication inhibitor project, CellTiter-Glo luminescence, basal, 48 h (AID 1143).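 Also: Huh7 hepatoma cells carrying a hepatitis C replication reporter with no stimulus; test concentration not given here.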 The conditions noted are these: Huh7 HCV replicon, higher = more signal, called active from +8 up or from −8 down. For orientation: In ATP-based viability assays light output follows the ATP content of the culture.
Assay [3] is described as follows: P. aeruginosa biofilm formation inhibitors, primary screen, PAO1 strain, BacTiter-Glo luminescence, LB-PBS (AID 1144). The settings on record: 12 h, higher = more signal.
A short description of assay [4]: CREB reporter modulators without forskolin, primary screen, cell-based, PC12, CRE-LacZ reporter, unstimulated (AID 1145). The settings on record: no forskolin, luminescence, 4.5 h, higher = more signal, called active from +8 up or from −8 down.
Assay [5] can be described thus: CREB reporter modulators under forskolin, primary screen, cell-based, PC12, CRE-LacZ reporter, forskolin-stimulated (AID 1146).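 Also: PC12 cells with 6xCRE LacZ reporter stimulated by forskolin 10 µM; beta-galactosidase reporter signal reflecting CREB driven transcription.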 The settings on record: luminescence, 4.5 h, higher = more signal, called active from +8 up or from −8 down.
In assay [6] the target is Streptavidin (Streptomyces avidinii) (UniProt P22629). The assay is described as follows: streptavidin binders on small-molecule microarray, primary screen, artefact control for SMM compound annotation, biophysical, 635/667 nm fluorescence (AID 1147).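 Also: signal reflects streptavidin binding to arrayed compounds as a control protein.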 The settings on record: streptavidin binding, higher = more signal.
Assay [7] is described as follows: small-molecule binders of probe aInhba, primary screen, biochemical, small-molecule microarray, 635/667 nm fluorescence (AID 1148).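 Also: score merges 667nm spot fluorescence with signal-to-noise for antibody binding to printed compounds.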 The conditions noted are these: higher = more signal.
In assay [8] the target is Torsin-1A (Homo sapiens) (UniProt O14656). Put plainly: torsin A binders from cell lysate, primary screen, small-molecule microarray, wild-type, 635/667 nm (AID 1149). The settings on record: COS7 hTOR1A-WT lysate, 635 nm fluorescence, higher = more signal.
Assay [9] shares this target. Put plainly: small-molecule binders of mutant TOR1A in lysate, primary screen, cell lysate, small-molecule microarray, COS7 lysate, 635/667 nm fluorescence (AID 1150).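 Also: score pools 667 nm emission and signal to noise measuring lysate protein binding.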 The conditions noted are these: COS7 hTOR1A mutant lysate, 635 nm fluorescence, higher = more signal.
Assay [10] relates to Sonic hedgehog protein (Shh). Put plainly: small-molecule binders of Shh protein, primary screen, biochemical, small-molecule microarray, 635/667 nm fluorescence (AID 1151).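 Also: Shh protein binding to compounds spotted on small-molecule microarray slides; score combines spot fluorescence intensity with signal-to-noise across triplicate slides.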 The settings on record: small-molecule microarray binding, 635 nm fluorescence; higher = more signal.
Assay [11] is described as follows: E. coli DRC41 culture turbidity changes, primary screen, E. coli filamentation inducer project, strain DRC41, OD650, 48 h (AID 1152).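 Also: E. coli MC1000 strain DRC41 lacking acrAB efflux pump and sulA.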 The conditions noted are these: E. coli DRC41 (acrAB sulA), higher = more signal, called active from +8 up or from −8 down.
Assay [12] can be described thus: small-molecule binders of probe aLefty1, primary screen, biochemical, small-molecule microarray, 635/667 nm fluorescence (AID 1153).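 Also: score merges spot fluorescence with signal-to-noise ratio from the scanned slide images.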 The settings on record: higher = more signal.
Assay [13] can be described thus: PSAC antagonists in infected red cells, primary screen, cell-based, P. falciparum Indochina, OD700, 1 h (AID 1154). The settings on record: P. falciparum Indochina infected RBC osmotic lysis, higher = more signal, called active from +8 up or from −8 down.
The nature of assay [14]: PSAC antagonists in infected red cells, primary screen, cell-based, P. falciparum Indochina, OD700, 2 h (AID 1155).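 Also: lysis reports solute entry through the parasite surface anion channel PSAC; channel blockers reduce lysis of infected cells.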 The settings on record: P. falciparum Indochina infected erythrocytes, osmotic lysis OD700; higher = more signal, called active from +8 up or from −8 down.
The nature of assay [15]: osmotic lysis modulators in infected erythrocytes, primary screen, PSAC antagonist project, cell-based, P. falciparum Indochina, OD700, 3 h (AID 1156). The conditions noted are these: higher = more signal, called active from +8 up or from −8 down.
Assay [16] can be described thus: PSAC antagonists in infected red cells, primary screen, cell-based, P. falciparum Indochina, OD700, 18 h (AID 1157). The settings on record: P. falciparum Indochina infected erythrocytes, osmotic lysis OD700, 18 h; higher = more signal, called active from +8 up or from −8 down.
The nature of assay [17]: modulators of S6 phosphorylation in cells, primary screen, cell-based, A549, cytoblot, luminescence, serum-stimulated (AID 1158).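 Also: serum-stimulated A549 lung adenocarcinoma cells; signal is phosphorylated S6 detected by cytoblot immunostaining with HRP secondary.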 The settings on record: A549 phospho-S6 cytoblot, 5 h, higher = more signal.
Assay [18] addresses NADPH oxidase 2 (Homo sapiens) (UniProt P04839). The assay is described as follows: NOX2-dependent H2O2 signal modulators, primary screen, NOX inhibitor project, cell-based, HEK293-NOX2, PMA-stimulated, Amplex Red fluorescence (AID 1159). Also: test concentration not given here. The settings on record: 45 min, higher = more signal, called active from +8 up or from −8 down.
Assay [19] deals with NADPH oxidase 4 (Homo sapiens) (UniProt Q9NPH5). The assay is described as follows: NOX4-dependent H2O2 signal modulators, primary screen, NOX inhibitor project, cell-based, HEK293-NOX4, tetracycline-induced, Amplex Red fluorescence (AID 1160). The conditions noted are these: 45 min, higher = more signal, called active from +8 up or from −8 down.
In assay [20] the target is NADPH oxidase 5 (Homo sapiens) (UniProt Q96PH1). Put plainly: NOX5-dependent H2O2 signal modulators, primary screen, NOX inhibitor project, cell-based, HEK293-NOX5, Amplex Red fluorescence (AID 1161). The conditions noted are these: HEK293-NOX5, ionomycin, 45 min, higher = more signal.
Sequence of NADPH oxidase 5 (Homo sapiens) (Q96PH1 whole entry, looked up): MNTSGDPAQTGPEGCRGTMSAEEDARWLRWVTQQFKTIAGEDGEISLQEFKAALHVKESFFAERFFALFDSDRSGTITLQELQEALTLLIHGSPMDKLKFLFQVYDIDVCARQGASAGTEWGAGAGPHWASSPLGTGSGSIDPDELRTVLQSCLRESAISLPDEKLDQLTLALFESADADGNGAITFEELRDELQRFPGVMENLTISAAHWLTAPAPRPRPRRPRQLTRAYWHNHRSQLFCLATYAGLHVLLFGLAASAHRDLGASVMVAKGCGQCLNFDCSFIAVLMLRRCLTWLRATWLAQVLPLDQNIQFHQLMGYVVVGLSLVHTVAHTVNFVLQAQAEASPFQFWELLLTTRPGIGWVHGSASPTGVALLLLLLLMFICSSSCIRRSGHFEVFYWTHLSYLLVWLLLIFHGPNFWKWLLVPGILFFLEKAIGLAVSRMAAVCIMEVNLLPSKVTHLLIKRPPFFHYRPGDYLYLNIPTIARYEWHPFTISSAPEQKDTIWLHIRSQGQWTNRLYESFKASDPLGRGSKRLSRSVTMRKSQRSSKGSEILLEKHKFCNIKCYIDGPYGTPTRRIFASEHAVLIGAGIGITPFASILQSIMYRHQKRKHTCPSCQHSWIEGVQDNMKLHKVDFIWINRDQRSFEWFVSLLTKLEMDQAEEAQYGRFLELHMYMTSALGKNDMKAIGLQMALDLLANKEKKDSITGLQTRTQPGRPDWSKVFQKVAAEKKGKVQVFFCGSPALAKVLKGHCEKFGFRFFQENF

Sequence of Streptavidin (Streptomyces avidinii) (P22629 whole entry, looked up): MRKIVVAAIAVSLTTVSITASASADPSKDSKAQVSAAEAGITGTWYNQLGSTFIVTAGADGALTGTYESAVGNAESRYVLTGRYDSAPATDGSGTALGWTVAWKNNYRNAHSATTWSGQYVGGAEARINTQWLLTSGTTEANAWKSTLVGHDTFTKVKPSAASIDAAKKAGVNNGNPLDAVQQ
Sequence of Torsin-1A (Homo sapiens) (O14656 whole entry, looked up): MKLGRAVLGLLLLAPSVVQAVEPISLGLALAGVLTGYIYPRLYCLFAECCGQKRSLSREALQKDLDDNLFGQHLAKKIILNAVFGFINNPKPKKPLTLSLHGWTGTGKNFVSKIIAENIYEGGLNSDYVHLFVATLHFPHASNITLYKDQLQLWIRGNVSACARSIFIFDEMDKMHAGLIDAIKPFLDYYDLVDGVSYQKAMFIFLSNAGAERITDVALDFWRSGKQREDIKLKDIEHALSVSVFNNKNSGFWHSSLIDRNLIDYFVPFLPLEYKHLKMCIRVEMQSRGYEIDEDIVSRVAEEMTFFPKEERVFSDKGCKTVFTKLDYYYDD
Sequence of NADPH oxidase 2 (Homo sapiens) (P04839 whole entry, looked up): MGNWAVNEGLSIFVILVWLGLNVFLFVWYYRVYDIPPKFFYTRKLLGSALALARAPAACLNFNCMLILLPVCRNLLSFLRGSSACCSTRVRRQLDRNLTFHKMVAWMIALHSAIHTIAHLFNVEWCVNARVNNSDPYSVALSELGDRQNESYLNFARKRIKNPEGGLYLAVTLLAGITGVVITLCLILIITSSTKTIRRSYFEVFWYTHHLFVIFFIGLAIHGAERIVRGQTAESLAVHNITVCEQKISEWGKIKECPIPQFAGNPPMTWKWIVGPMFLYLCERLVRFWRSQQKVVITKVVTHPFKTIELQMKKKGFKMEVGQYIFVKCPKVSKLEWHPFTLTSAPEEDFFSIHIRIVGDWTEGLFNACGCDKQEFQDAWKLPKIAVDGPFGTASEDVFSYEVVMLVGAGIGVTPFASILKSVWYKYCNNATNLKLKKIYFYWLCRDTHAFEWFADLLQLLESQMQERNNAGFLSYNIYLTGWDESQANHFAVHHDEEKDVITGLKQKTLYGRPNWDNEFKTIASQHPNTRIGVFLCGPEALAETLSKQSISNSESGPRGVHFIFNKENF
Sequence of NADPH oxidase 4 (Homo sapiens) (Q9NPH5 whole entry, looked up): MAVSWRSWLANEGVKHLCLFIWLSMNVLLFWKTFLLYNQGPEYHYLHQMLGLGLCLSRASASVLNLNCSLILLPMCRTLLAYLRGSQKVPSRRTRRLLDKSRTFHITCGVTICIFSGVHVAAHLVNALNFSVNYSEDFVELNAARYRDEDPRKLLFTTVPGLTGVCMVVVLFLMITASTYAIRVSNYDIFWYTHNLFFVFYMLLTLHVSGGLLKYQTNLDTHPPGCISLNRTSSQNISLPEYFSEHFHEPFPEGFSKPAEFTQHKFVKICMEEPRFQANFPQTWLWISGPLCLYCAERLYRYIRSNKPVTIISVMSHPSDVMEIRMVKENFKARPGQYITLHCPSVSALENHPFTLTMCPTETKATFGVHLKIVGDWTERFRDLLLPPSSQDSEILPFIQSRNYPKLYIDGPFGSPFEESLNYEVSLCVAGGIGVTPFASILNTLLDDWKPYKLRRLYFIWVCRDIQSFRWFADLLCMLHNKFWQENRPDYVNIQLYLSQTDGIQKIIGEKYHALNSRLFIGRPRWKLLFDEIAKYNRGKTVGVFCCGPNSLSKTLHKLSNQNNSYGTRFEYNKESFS

Turning to `COc1ccc([Si](C)(C)[C@H]2[C@H](CC(=O)N3Cc4ccccc4C[C@H]3CO)O[C@@]3(C(=O)N(C)c4c(Br)cc(C)cc43)[C@@H]2C)cc1`, the composite z-score was 0.144 in assay [1]; 0.298 in assay [6]; -0.0087 in assay [7]; 0.573 with Torsin-1A (Homo sapiens) [8]; 0.435 in the assay with Torsin-1A (Homo sapiens) [9]; 2.11 in assay [10]. The same compound came in with a composite z-score in assay [12] of 0.297. The z-score in assay [2] is -7.74 (inactive); in assay [3] it was -0.324 (inactive); in assay [4], 7.68 (inactive); in assay [5] it was -1.29 (inactive); in assay [11], -1.05 (inactive); in assay [13], 9.31 (active). Moreover, the z-score is 2.16 (inactive) in assay [14]; 1.31 (inactive) in [15]; 1.68 (inactive) in assay [16]; 0.0914 in [17]; 0.0544 (inactive) in assay [18]; 0.794 (inactive) in [19]. In assay [20], the z-score was 0.136.

As for `Cc1ccc(N2C(=O)c3ccccc3[C@](C)(C(=O)NCCCN(C)C)[C@@H]2c2ccc(CO)cc2)nc1`, the composite z-score in assay [1] was -0.169; in assay [6], -0.0986; in assay [7] it was -0.0983; with Torsin-1A (Homo sapiens) [8], -1.38; with Torsin-1A (Homo sapiens) [9], -1.27; in assay [10], -1.01. Further, the composite z-score in assay [12] is -0.0058. Besides, the z-score in [2] was 0.368 (inactive); in [3], 0.414 (inactive); in [4] it was 0.0279 (inactive); in assay [5], 0.64 (inactive); in [11], -0.666 (inactive); in assay [13], 1.23 (inactive). Besides, the z-score in assay [14] is 0.0681 (inactive); in assay [15], 0.386 (inactive); in assay [16], -0.135 (inactive); in assay [17] it was -0.0873; in assay [18], 0.627 (inactive); in [19] it was 0.631 (inactive). Moreover, the z-score in assay [20] turned out to be 0.199.

As to `C[C@@H]1NC(=O)C([C@@H](C)OCc2ccccc2)NC(=O)[C@@]23C(=O)N[C@@H](Cc4ccccc4)C2[C@H](C)[C@@]2(C)O[C@H]2C3/C=C/C/C=C\CNC1=O` (stereo not given in full), the composite z-score in [1] is 0.0076; in [6] it was -1.07; in assay [7], -0.25; with Torsin-1A (Homo sapiens) [8] it was 0.0772; in the assay with Torsin-1A (Homo sapiens) [9], 0.0936; in [10], 1.12. Besides, the composite z-score in [12] was -0.147. The z-score in assay [2] is -0.371 (inactive); in assay [3], 0.571 (inactive); in [4], -0.507 (inactive); in [5], 0.428 (inactive); in assay [11] it was -0.999 (inactive); in [13], 2.36 (inactive). In addition, the z-score is -0.169 (inactive) in assay [14]; 0.604 (inactive) in [15]; 0.182 (inactive) in assay [16]; -0.093 in assay [17]; 0.715 (inactive) in [18]; -0.942 (inactive) in [19]. In assay [20], this compound showed a z-score of 0.467.

Turning to `CC(C)N1C(=O)c2ccccc2[C@](C)(C(=O)NCC(F)(F)F)[C@@H]1c1ccc(CO)cc1`, the composite z-score is -0.218 in assay [1]; -0.913 in assay [6]; 0.0516 in assay [7]; -0.978 with Torsin-1A (Homo sapiens) [8]; 0.33 in the assay with Torsin-1A (Homo sapiens) [9]; -0.982 in assay [10]. In addition, the composite z-score in assay [12] is 0.402. Also, the z-score in assay [2] is -0.167 (inactive); in assay [3], 0.633 (inactive); in [4], 0.414 (inactive); in assay [5], -0.0278 (inactive); in [11], 0.481 (inactive); in assay [13], 0.834 (inactive). The z-score in assay [14] was -0.0162 (inactive); in assay [15] it was -0.377 (inactive); in assay [16], -0.16 (inactive); in assay [17], 0.0308; in assay [18], 0.91 (inactive); in [19], 0.89 (inactive). In addition, the z-score in [20] worked out at 0.783.

The record behind these values is PubChem BioAssay.
